# Measurements from PubChem BioAssay (EPA / NIEHS).
# A structure can be active in one record and inactive in another. Active and inactive are the calls of the source. Rule for the calls: active = hit-call score of the fitted dose curve at least 0.9, where 1 is the maximum; inactive = score below 0.9.
# Tested on: not listed separately
# Assay: ATG_SREBP_CIS: Attagene CIS-FACTORIAL HepG2 Assay for human Sterol Regulatory Element Binding (SREBP) (AID 2282962)
# Conditions: HepG2 Attagene cis-factorial SREBP reporter, mRNA; actives raise or lower the signal
# Procedure, shortened: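 Endogenous SREBP activity read as cis-element-driven reporter transcript in transiently transfected HepG2, 24 h post-dosing; quantified via RT-PCR plus capillary electrophoresis of fluorescent fragments. Gain or loss of signal fitted relative to DMSO baseline.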
SMILES,outcome,AC50
C=C(C)C(=O)OCCC(F)(F)C(F)(F)C(F)(F)C(F)(F)C(F)(C(F)(F)F)C(F)(F)F,inactive,–
CCCCCCCCCCCCCCCC[N+](C)(C)Cc1ccccc1,inactive,–
CC(C)(C)C(=O)CC(=O)C(F)(F)C(F)(F)C(F)(F)F,inactive,–
C(=C(c1ccccc1)c1ccccc1)c1ccccc1,inactive,–
CCCCNc1ccccc1,inactive,–
O=C(O)C(F)(F)C(F)(F)C(F)(F)F,inactive,–
FC(F)(F)C(F)(F)C(F)(F)N(C(F)(F)C(F)(F)C(F)(F)F)C(F)(F)C(F)(F)C(F)(F)F,inactive,–
O=S(=O)(OCC(F)F)C(F)(F)F,inactive,–
COC(OC(C)=O)c1ccccc1 (stereo not drawn),inactive,–
FC(F)(Br)C(F)(F)C(F)(F)C(F)(F)C(F)(F)C(F)(F)Br,inactive,–
O=C(O)C(F)(OC(F)(F)C(F)(OC(F)(F)C(F)(F)C(F)(F)F)C(F)(F)F)C(F)(F)F (stereo not drawn),inactive,–
O=C(O)C(F)(F)C(F)(F)C(F)(F)C(F)(F)C(F)(F)C(F)(F)C(F)(F)C(F)(F)C(F)(F)C(F)(F)C(F)(F)C(F)(F)C(F)(F)F,inactive,–
O=C(O)C(F)(F)C(F)(F)C(F)(F)C(F)(F)C(F)(F)C(F)(F)C(F)(F)C(F)(F)C(F)(F)C(F)F,inactive,–
O=C(O)C(F)(F)C(F)(F)C(F)F,inactive,–
CCCCCCOC(=O)c1ccccc1O,inactive,–
NC(=O)C(F)(F)C(F)(F)C(F)(F)C(F)(F)F,inactive,–
FC(F)(F)C(F)(F)C(F)(F)C(F)(F)C(F)(F)C(F)(F)CC1CO1 (stereo not drawn),inactive,–

SMILES,outcome,AC50
FC1CC(F)(F)C(F)(F)C1(F)F (stereo not drawn),inactive,–
CCCCOc1ccc(N)cc1,inactive,–
O=C(O)C(F)(F)C(F)(F)C(F)(F)C(F)(F)C(F)(F)C(F)(F)C(F)(F)C(F)(F)Cl,inactive,–
CC(Cc1ccc(O)c(O)c1)C(C)Cc1ccc(O)c(O)c1 (stereo not drawn),inactive,–
FC(F)(F)C(F)(F)C(F)(F)C(F)(F)C(F)(F)C(F)(F)C(F)(F)I,inactive,–
CCCCOCCOCCOC(=O)CCCCC(=O)OCCOCCOCCCC,inactive,–
OCCCC(F)(F)C(F)(F)C(F)(F)C(F)(F)C(F)(F)C(F)(F)C(F)(F)F,inactive,50 µM (active)
CNC(=S)NC,inactive,–
[Co],inactive,–
C=CC(F)(F)C(F)(F)C(F)(F)C(F)(F)C(F)(F)C(F)(F)C(F)(F)C(F)(F)C=C,inactive,–
CCC(=O)OCCc1ccccc1,inactive,–
CC/C=C\CCOC(=O)c1ccccc1,inactive,–
O=C(C=Cc1ccccc1)OCC=Cc1ccccc1,inactive,–
CCCCCCCOC(=O)c1ccccc1C(=O)OCCCCCCC,inactive,–
OCCCC(F)(F)C(F)(F)C(F)(F)F,inactive,–
CCCCCCC(C)OC(=O)CCCCC(=O)OC(C)CCCCCC (stereo not drawn),inactive,–
OCC(F)(F)C(F)(F)C(F)(F)F,inactive,–

# Biological target: Signal transducer and activator of transcription 3 (Homo sapiens) (UniProt P40763)
# Assay: ATG_STAT3_CIS: Attagene CIS-FACTORIAL HepG2 Assay for human Signal Transducer and Activator of Transcription 3 (STAT3) (AID 2282963)
# Conditions: HepG2, Attagene cis-factorial STAT3 reporter transcription; actives raise or lower the signal
# Procedure, shortened: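 Readout is reporter transcript quantified by RT-PCR and capillary electrophoresis, with 6-FAM primer extension and HpaI digestion. Total RNA is taken 24 h after dosing transiently transfected HepG2 carrying cis-regulated reporter units. Bidirectional fit against DMSO.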
# Chain of Signal transducer and activator of transcription 3 (Homo sapiens) (P40763 whole entry, looked up): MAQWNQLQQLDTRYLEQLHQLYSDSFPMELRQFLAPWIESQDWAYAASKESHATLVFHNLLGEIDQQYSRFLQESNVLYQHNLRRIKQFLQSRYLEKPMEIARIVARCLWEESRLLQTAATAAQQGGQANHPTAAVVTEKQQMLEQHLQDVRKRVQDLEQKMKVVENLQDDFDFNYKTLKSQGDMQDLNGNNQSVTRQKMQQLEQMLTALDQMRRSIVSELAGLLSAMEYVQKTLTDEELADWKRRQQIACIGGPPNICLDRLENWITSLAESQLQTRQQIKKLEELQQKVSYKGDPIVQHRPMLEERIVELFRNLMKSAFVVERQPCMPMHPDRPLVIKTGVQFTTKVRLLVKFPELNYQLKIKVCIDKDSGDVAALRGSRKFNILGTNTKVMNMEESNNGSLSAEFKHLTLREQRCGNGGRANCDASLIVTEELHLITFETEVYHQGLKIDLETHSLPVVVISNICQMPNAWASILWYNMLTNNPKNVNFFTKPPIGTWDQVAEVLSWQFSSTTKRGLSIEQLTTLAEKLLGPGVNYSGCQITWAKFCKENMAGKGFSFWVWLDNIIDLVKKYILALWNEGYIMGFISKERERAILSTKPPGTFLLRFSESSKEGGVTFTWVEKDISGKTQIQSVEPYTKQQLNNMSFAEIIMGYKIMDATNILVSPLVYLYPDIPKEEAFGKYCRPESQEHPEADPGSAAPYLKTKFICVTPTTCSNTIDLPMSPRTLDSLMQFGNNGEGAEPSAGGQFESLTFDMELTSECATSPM
row,SMILES,outcome
1,C=C(C)C(=O)OCCC(F)(F)C(F)(F)C(F)(F)C(F)(F)C(F)(C(F)(F)F)C(F)(F)F,inactive
2,CCCCCCCCCCCCCCCC[N+](C)(C)Cc1ccccc1,inactive
3,O=C(O)C(F)(F)C(F)(F)C(F)(F)F,inactive
4,FC(F)(F)C(F)(F)C(F)(F)N(C(F)(F)C(F)(F)C(F)(F)F)C(F)(F)C(F)(F)C(F)(F)F,inactive
5,O=S(=O)(OCC(F)F)C(F)(F)F,inactive
6,FC(F)(Br)C(F)(F)C(F)(F)C(F)(F)C(F)(F)C(F)(F)Br,inactive
7,O=C(O)C(F)(OC(F)(F)C(F)(OC(F)(F)C(F)(F)C(F)(F)F)C(F)(F)F)C(F)(F)F (stereo not drawn),inactive
8,O=C(O)C(F)(F)C(F)(F)C(F)(F)C(F)(F)C(F)(F)C(F)(F)C(F)(F)C(F)(F)C(F)(F)C(F)(F)C(F)(F)C(F)(F)C(F)(F)F,inactive
9,O=C(O)C(F)(F)C(F)(F)C(F)(F)C(F)(F)C(F)(F)C(F)(F)C(F)(F)C(F)(F)C(F)(F)C(F)F,inactive
10,O=C(O)C(F)(F)C(F)(F)C(F)F,inactive
11,CCCCCCOC(=O)c1ccccc1O,inactive
12,NC(=O)C(F)(F)C(F)(F)C(F)(F)C(F)(F)F,inactive
13,FC(F)(F)C(F)(F)C(F)(F)C(F)(F)C(F)(F)C(F)(F)CC1CO1 (stereo not drawn),inactive
14,FC1CC(F)(F)C(F)(F)C1(F)F (stereo not drawn),inactive
15,O=C(O)C(F)(F)C(F)(F)C(F)(F)C(F)(F)C(F)(F)C(F)(F)C(F)(F)C(F)(F)Cl,inactive
16,FC(F)(F)C(F)(F)C(F)(F)C(F)(F)C(F)(F)C(F)(F)C(F)(F)I,inactive
17,CCCCOCCOCCOC(=O)CCCCC(=O)OCCOCCOCCCC,inactive
18,[Co],inactive
19,CCC(=O)OCCc1ccccc1,inactive
20,CC/C=C\CCOC(=O)c1ccccc1,inactive
21,O=C(C=Cc1ccccc1)OCC=Cc1ccccc1,inactive
22,CCCCCCC(C)OC(=O)CCCCC(=O)OC(C)CCCCCC (stereo not drawn),inactive
23,OCC(F)(F)C(F)(F)C(F)(F)F,inactive

# Tested on: not listed separately
# Assay: ATG_TA_CIS: Attagene CIS-FACTORIAL HepG2 Assay for human TA Basal Promoter (AID 2282964)
# Conditions: HepG2 Attagene CIS-factorial TA basal promoter reporter; actives raise or lower the signal
# Procedure, shortened: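 HepG2 cells transiently transfected with multiplexed cis-promoter reporter units, dosed 24 h. Reporter mRNA measured by RT-PCR, 6-FAM labelling, HpaI digestion and capillary electrophoresis; bidirectional fit versus DMSO baseline, serving as background control.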
SMILES,outcome,AC50
C=C(C)C(=O)OCCC(F)(F)C(F)(F)C(F)(F)C(F)(F)C(F)(C(F)(F)F)C(F)(F)F,inactive,–
CCCCCCCCCCCCCCCC[N+](C)(C)Cc1ccccc1,inactive,–
CC(C)(C)C(=O)CC(=O)C(F)(F)C(F)(F)C(F)(F)F,inactive,–
C(=C(c1ccccc1)c1ccccc1)c1ccccc1,inactive,–
CCCCNc1ccccc1,inactive,–
O=C(O)C(F)(F)C(F)(F)C(F)(F)F,inactive,–
FC(F)(F)C(F)(F)C(F)(F)N(C(F)(F)C(F)(F)C(F)(F)F)C(F)(F)C(F)(F)C(F)(F)F,inactive,–
O=S(=O)(OCC(F)F)C(F)(F)F,inactive,–
COC(OC(C)=O)c1ccccc1 (stereo not drawn),inactive,–
FC(F)(Br)C(F)(F)C(F)(F)C(F)(F)C(F)(F)C(F)(F)Br,inactive,–
O=C(O)C(F)(OC(F)(F)C(F)(OC(F)(F)C(F)(F)C(F)(F)F)C(F)(F)F)C(F)(F)F (stereo not drawn),inactive,–
O=C(O)C(F)(F)C(F)(F)C(F)(F)C(F)(F)C(F)(F)C(F)(F)C(F)(F)C(F)(F)C(F)(F)C(F)(F)C(F)(F)C(F)(F)C(F)(F)F,inactive,–
O=C(O)C(F)(F)C(F)(F)C(F)(F)C(F)(F)C(F)(F)C(F)(F)C(F)(F)C(F)(F)C(F)(F)C(F)F,inactive,–
O=C(O)C(F)(F)C(F)(F)C(F)F,inactive,–
CCCCCCOC(=O)c1ccccc1O,inactive,–
NC(=O)C(F)(F)C(F)(F)C(F)(F)C(F)(F)F,inactive,–
FC(F)(F)C(F)(F)C(F)(F)C(F)(F)C(F)(F)C(F)(F)CC1CO1 (stereo not drawn),inactive,–

SMILES,outcome,AC50
FC1CC(F)(F)C(F)(F)C1(F)F (stereo not drawn),inactive,–
CCCCOc1ccc(N)cc1,inactive,–
O=C(O)C(F)(F)C(F)(F)C(F)(F)C(F)(F)C(F)(F)C(F)(F)C(F)(F)C(F)(F)Cl,inactive,50 µM (active)
CC(Cc1ccc(O)c(O)c1)C(C)Cc1ccc(O)c(O)c1 (stereo not drawn),–,18.4 µM (active)
FC(F)(F)C(F)(F)C(F)(F)C(F)(F)C(F)(F)C(F)(F)C(F)(F)I,inactive,–
CCCCOCCOCCOC(=O)CCCCC(=O)OCCOCCOCCCC,inactive,–
OCCCC(F)(F)C(F)(F)C(F)(F)C(F)(F)C(F)(F)C(F)(F)C(F)(F)F,inactive,–
CNC(=S)NC,inactive,–
[Co],inactive,–
C=CC(F)(F)C(F)(F)C(F)(F)C(F)(F)C(F)(F)C(F)(F)C(F)(F)C(F)(F)C=C,inactive,–
CCC(=O)OCCc1ccccc1,inactive,–
CC/C=C\CCOC(=O)c1ccccc1,inactive,–
O=C(C=Cc1ccccc1)OCC=Cc1ccccc1,inactive,–
CCCCCCCOC(=O)c1ccccc1C(=O)OCCCCCCC,inactive,–
OCCCC(F)(F)C(F)(F)C(F)(F)F,inactive,–
CCCCCCC(C)OC(=O)CCCCC(=O)OC(C)CCCCCC (stereo not drawn),inactive,–
OCC(F)(F)C(F)(F)C(F)(F)F,inactive,–
